In assay [1] the target is T1, Serine/threonine-protein kinase TAO1 (Homo sapiens) (UniProt Q7L7X3).
T1 sequence (whole entry): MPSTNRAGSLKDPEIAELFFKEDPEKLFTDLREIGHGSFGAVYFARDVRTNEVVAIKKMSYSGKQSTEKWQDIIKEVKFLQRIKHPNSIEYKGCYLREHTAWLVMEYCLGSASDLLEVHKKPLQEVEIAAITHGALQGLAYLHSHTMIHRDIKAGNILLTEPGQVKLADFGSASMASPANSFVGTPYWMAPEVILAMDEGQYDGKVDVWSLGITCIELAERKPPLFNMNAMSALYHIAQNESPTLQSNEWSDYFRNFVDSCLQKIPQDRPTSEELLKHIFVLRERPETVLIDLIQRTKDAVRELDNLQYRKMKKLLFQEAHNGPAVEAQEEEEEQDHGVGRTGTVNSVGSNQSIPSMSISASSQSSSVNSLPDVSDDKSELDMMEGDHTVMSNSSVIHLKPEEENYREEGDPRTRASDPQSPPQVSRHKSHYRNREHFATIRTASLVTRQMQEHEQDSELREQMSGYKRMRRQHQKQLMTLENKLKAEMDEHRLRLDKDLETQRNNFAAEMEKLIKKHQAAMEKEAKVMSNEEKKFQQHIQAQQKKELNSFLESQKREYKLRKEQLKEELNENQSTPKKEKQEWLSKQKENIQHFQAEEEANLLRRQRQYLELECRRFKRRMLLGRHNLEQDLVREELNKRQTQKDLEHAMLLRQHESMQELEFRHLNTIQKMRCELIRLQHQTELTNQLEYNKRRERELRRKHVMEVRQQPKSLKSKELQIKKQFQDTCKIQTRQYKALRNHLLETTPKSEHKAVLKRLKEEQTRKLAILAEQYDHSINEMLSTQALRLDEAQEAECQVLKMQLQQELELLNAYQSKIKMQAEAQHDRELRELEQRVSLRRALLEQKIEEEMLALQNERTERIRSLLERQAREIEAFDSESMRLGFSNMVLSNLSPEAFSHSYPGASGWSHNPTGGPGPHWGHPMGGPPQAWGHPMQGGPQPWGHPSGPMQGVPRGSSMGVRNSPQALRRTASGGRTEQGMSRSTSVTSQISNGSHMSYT
As to conditions: at 10 µM.

Assay [2] has as its target T2, Serine/threonine-protein kinase TAO3 (Homo sapiens) (UniProt Q9H2K8).
T2 sequence (whole entry): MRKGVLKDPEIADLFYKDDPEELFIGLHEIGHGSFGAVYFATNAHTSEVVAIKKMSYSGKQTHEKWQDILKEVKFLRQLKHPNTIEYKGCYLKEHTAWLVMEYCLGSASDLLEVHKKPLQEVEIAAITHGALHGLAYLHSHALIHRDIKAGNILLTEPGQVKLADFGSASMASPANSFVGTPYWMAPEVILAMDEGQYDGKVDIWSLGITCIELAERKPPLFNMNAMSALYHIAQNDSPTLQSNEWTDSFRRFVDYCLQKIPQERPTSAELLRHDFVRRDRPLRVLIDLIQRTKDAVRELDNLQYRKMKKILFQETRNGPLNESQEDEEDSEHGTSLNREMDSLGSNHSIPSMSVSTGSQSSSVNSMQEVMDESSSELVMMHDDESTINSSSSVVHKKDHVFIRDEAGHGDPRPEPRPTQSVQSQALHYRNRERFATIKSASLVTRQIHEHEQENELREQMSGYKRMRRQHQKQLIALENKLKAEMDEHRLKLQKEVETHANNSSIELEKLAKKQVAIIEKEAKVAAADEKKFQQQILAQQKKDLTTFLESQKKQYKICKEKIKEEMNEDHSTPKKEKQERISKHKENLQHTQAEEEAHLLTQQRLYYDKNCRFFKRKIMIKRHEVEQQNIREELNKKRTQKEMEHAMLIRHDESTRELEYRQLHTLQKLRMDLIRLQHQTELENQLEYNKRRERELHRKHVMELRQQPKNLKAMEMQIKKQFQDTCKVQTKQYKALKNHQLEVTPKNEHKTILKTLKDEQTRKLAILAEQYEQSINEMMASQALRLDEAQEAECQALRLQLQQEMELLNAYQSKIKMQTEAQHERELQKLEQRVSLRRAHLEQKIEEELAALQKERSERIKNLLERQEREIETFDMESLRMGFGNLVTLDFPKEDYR
Particulars: at 10 µM.

Assay [3] addresses T3, Serine/threonine-protein kinase TBK1 (Homo sapiens) (UniProt Q9UHD2).
T3 sequence (whole entry): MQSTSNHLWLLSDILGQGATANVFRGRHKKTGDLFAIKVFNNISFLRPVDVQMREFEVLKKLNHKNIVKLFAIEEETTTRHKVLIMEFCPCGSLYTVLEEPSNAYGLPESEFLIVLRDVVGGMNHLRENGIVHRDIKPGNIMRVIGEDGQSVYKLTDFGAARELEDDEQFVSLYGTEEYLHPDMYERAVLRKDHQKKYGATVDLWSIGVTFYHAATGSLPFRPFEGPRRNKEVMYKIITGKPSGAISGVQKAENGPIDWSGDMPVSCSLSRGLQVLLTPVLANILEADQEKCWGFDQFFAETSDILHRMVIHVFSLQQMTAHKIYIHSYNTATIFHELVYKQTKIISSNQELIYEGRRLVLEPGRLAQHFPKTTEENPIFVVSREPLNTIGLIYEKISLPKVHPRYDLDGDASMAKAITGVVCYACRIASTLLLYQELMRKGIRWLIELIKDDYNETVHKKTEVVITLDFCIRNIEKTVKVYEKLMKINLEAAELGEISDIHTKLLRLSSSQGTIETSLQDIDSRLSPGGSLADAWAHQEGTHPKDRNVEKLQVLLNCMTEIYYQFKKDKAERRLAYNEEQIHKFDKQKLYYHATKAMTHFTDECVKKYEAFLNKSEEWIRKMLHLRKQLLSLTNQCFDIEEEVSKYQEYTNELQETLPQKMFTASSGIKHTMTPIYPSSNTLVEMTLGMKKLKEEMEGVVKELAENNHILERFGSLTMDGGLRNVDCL
Particulars: at 10 µM.

The target of assay [4] is T4, Inhibitor of nuclear factor kappa-B kinase subunit beta (Homo sapiens) (UniProt O14920).
T4 sequence (whole entry): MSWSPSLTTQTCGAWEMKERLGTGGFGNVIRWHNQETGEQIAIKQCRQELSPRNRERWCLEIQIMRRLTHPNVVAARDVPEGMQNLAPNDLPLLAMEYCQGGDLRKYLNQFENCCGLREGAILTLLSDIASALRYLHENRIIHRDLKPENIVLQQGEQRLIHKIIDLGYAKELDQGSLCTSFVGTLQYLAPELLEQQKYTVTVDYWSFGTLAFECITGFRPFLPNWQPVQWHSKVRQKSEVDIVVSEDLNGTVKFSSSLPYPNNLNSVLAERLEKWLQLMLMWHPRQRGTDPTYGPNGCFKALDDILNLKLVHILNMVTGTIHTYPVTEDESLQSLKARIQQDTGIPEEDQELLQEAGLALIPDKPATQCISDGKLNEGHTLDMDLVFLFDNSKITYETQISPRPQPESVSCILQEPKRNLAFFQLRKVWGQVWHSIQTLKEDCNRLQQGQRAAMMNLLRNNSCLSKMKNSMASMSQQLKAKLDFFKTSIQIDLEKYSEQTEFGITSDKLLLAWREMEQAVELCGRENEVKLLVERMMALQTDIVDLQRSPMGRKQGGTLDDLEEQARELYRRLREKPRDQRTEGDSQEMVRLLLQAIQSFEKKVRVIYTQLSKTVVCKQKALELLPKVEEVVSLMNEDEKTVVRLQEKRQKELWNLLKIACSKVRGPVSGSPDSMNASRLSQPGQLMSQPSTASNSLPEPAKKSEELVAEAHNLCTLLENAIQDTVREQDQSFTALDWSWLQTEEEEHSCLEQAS
As to conditions: at 1 µM.

The target in assay [5] is T4, Inhibitor of nuclear factor kappa-B kinase subunit beta (Homo sapiens). Particulars: at 10 µM.
The target in assay [6] is T5, Serine/threonine-protein kinase TAO2 (Homo sapiens) (UniProt Q9UL54).
T5 sequence (whole entry): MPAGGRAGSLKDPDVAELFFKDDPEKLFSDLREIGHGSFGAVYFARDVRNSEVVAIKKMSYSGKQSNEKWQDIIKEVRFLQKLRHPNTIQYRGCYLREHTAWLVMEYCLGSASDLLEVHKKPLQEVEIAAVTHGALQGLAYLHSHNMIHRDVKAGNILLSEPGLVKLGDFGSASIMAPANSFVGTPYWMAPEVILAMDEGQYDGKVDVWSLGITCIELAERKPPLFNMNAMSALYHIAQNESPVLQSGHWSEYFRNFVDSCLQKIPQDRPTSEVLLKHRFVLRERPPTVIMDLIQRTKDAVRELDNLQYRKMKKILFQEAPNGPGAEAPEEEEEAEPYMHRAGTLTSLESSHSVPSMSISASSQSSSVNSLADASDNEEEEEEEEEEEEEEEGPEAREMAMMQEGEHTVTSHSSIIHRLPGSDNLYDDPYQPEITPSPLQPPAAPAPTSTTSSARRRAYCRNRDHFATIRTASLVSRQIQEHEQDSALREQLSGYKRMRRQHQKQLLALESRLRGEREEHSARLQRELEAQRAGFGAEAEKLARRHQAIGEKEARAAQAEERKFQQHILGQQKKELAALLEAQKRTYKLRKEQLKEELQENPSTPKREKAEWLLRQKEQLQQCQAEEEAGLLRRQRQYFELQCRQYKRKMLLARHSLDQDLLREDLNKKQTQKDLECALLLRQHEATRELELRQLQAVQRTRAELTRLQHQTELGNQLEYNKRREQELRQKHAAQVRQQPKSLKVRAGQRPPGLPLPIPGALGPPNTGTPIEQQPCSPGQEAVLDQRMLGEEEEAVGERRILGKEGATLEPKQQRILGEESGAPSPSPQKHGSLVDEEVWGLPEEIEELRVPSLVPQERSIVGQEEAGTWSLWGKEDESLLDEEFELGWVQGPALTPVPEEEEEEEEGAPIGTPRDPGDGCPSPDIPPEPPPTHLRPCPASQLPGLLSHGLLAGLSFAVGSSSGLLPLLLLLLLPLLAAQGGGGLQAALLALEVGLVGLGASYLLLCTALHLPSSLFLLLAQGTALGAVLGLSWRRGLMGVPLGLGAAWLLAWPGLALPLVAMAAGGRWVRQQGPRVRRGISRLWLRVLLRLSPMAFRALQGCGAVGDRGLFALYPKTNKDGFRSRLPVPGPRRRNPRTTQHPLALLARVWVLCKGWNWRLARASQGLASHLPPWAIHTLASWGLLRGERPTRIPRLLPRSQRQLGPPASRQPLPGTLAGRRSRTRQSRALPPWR
As to conditions: at 1 µM.

For assay [7], the target named is T5, Serine/threonine-protein kinase TAO2 (Homo sapiens). As to conditions: at 10 µM.
The target in assay [8] is Insulin receptor (Homo sapiens) (UniProt P06213). Particulars: at 1 µM.
Sequence of Insulin receptor (Homo sapiens) (P06213 28-758 limits assumed): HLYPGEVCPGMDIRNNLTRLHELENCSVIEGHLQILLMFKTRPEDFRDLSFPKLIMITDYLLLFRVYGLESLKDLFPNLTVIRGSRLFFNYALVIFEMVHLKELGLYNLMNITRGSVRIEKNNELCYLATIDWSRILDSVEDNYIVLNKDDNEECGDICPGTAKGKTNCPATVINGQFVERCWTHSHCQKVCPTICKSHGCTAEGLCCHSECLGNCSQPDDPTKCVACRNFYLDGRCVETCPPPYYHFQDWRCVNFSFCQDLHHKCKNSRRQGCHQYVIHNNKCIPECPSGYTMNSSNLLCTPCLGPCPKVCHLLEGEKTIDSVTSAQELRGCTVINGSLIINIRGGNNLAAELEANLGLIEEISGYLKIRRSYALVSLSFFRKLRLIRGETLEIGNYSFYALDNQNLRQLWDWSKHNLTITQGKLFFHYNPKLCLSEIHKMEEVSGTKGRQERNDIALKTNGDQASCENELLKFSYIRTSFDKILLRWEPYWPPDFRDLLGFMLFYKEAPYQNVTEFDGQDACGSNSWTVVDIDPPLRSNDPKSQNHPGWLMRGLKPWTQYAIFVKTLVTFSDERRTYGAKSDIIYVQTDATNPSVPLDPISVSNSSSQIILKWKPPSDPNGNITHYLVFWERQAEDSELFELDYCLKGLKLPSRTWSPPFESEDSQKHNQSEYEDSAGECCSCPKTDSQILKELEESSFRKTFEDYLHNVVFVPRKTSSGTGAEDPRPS
Sequence of Insulin receptor (Homo sapiens) (P06213 763-1382 limits assumed): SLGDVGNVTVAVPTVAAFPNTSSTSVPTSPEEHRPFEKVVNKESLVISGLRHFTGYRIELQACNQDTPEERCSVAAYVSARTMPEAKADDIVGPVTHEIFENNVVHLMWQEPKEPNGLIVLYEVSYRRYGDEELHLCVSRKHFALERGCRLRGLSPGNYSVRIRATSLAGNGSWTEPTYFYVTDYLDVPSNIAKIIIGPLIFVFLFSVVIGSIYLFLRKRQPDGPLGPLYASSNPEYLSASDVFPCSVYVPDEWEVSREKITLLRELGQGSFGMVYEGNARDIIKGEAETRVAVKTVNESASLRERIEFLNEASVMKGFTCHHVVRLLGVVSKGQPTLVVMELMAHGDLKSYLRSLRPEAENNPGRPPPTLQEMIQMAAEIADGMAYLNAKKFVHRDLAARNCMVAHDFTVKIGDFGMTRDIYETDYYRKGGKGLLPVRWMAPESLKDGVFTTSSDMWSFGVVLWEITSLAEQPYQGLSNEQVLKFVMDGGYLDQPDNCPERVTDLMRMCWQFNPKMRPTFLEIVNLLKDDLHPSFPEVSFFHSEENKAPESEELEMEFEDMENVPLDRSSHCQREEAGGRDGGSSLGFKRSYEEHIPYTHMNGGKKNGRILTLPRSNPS
Assay [9] addresses T6, Mitogen-activated protein kinase kinase kinase 7 (Homo sapiens) (UniProt O43318).
T6 sequence (whole entry): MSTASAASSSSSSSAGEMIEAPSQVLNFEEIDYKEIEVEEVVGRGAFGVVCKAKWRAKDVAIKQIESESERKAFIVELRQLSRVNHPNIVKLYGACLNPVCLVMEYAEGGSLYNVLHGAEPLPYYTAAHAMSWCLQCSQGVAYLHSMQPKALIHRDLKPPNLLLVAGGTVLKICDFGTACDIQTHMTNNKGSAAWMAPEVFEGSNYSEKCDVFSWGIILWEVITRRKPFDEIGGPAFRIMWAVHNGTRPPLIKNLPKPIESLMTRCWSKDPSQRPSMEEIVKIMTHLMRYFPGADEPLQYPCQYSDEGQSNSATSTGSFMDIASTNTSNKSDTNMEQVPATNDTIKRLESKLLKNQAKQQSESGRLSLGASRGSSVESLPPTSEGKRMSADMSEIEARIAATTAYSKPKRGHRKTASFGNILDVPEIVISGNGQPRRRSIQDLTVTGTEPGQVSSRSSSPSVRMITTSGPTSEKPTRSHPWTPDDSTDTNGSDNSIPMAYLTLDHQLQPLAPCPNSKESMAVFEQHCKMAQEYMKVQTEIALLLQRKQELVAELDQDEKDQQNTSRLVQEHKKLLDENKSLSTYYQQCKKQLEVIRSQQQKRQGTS
Particulars: at 1 µM.

The target of assay [10] is T6, Mitogen-activated protein kinase kinase kinase 7 (Homo sapiens). Particulars: at 10 µM.

Take `O=S(=O)(NCCNC/C=C/c1ccc(Br)cc1)c1cccc2cnccc12`: the residual activity in assay [1] is 59%; in [2], 61%; in [3] it was 66%; in [4], 126%; in assay [5] it was 100%.

For the compound `O=C(Nc1ccc(Cl)cc1)c1ccccc1NCc1ccncc1`, the residual activity in assay [6] is 101%; in assay [7] it was 61%; in [8], 100%.

Consider `CN([C@@H](Cc1ccc(OS(=O)(=O)c2cccc3cnccc23)cc1)C(=O)N1CCN(c2ccccc2)CC1)S(=O)(=O)c1cccc2cnccc12`, for which the residual activity in [9] came to 99%; in assay [10], 98%; in assay [8], 134%.
